Activity calls are given as the source filed them. The calls were made as follows: active = hit-call score of the fitted dose curve at least 0.9, where 1 is the maximum; inactive = score below 0.9.
Tests used:
[1] = read-out: Fatty acid synthase (Homo sapiens) (UniProt P49327); test: LTEA_HepaRG_FASN: Life Technologies and Expression Analysis (LTEA) Assay for Fatty Acid Synthase (FASN) using HepaRG (AID 2283448); details: mRNA level, 48 h; actives raise or lower the signal;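 as to AC50: differentiated human HepaRG liver cells in serum-free induction medium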
Outline: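 In human HepaRG cultures, 48 h chemical exposure (up to 100 uM, 0.5% DMSO) preceded TaqMan qRT-PCR of FASN.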

[2] = read-out: Cyclin D2 (CCND2), CCND2 (gene 894); test: LTEA_HepaRG_CCND2: Life Technologies and Expression Analysis (LTEA) Assay for Cyclin D2 (CCND2) using HepaRG (AID 2283449); details: mRNA level, 48 h; actives raise or lower the signal
Outline: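 CCND2 transcript levels, quantified by qRT-PCR and normalised to three housekeeping genes, were fitted bidirectionally against 0.5% DMSO. HepaRG cultures were dosed 48 h in duplicate with an 8-point half-log series up to 100 uM.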

[3] = read-out: Cyclin Dependent Kinase Inhibitor 1A (CDKN1A), CDKN1A (gene 1026); test: LTEA_HepaRG_CDKN1A: Life Technologies and Expression Analysis (LTEA) Assay for Cyclin Dependent Kinase Inhibitor 1A (CDKN1A) using HepaRG (AID 2283450); details: mRNA level, 48 h; actives raise or lower the signal
Outline: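 Gain or loss of CDKN1A transcript is scored by bidirectional fitting against 0.5% DMSO vehicle. Human HepaRG cultures receive chemicals for 48 h across an 8-point series peaking at 100 uM; expression comes from qRT-PCR.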

[4] = read-out: Cyclin D1 (CCND1), CCND1 (gene 595); test: LTEA_HepaRG_CCND1: Life Technologies and Expression Analysis (LTEA) Assay for Cyclin D1 (CCND1) using HepaRG (AID 2283451); details: mRNA level, 48 h; actives raise or lower the signal;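 as to AC50: differentiated human HepaRG liver cells in serum-free induction medium; TaqMan qRT-PCR transcript level normalised to ACTB GAPDH and POLR2A housekeeping genes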
Outline: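 Expression change is measured by qRT-PCR in HepaRG cells after 48 h treatment across eight concentrations topping at 100 uM, with duplicate wells and DMSO (0.5%) serving as baseline for bidirectional fitting.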

[5] = read-out: catalase (CAT), CAT (gene 847); test: LTEA_HepaRG_CAT: Life Technologies and Expression Analysis (LTEA) Assay for catalase (CAT) using HepaRG (AID 2283452); details: mRNA level, 48 h; actives raise or lower the signal;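 as to AC50: TaqMan qRT-PCR signal normalized to ACTB GAPDH and POLR2A housekeeping genes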
Outline: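 Expression of CAT was quantified by TaqMan qRT-PCR with ACTB/GAPDH/POLR2A normalization after 48 h chemical exposure of HepaRG. Eight-point half-log series, top 100 uM, in 0.5% DMSO; gain or loss fitted against vehicle.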

[6] = read-out: flavin-containing dimethylaniline monooxygenases 3 (FMO3), FMO3 (gene 2328); test: LTEA_HepaRG_FMO3: Life Technologies and Expression Analysis (LTEA) Assay for flavin-containing dimethylaniline monooxygenases 3 (FMO3) using HepaRG (AID 2283453); details: mRNA level, 48 h; actives raise or lower the signal;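 as to AC50: differentiated human HepaRG liver cells in serum-free induction medium; FMO3 transcript by TaqMan qRT-PCR normalized to ACTB GAPDH and POLR2A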
Outline: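 Eight-point concentration-response in serum-free HepaRG cultures (top 100 uM, 0.5% DMSO, 48 h). Read-out: FMO3 mRNA level normalized to three endogenous control genes, fitted bidirectionally versus vehicle.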

[7] = read-out: Cytochrome P450 (CYP1A1), CYP1A1 (gene 1543); test: LTEA_HepaRG_CYP1A1: Life Technologies and Expression Analysis (LTEA) Assay for Cytochrome P450 (CYP1A1) using HepaRG (AID 2283454); details: mRNA level, 48 h; actives raise or lower the signal
Outline: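 Using HepaRG cultures with 0.5% DMSO as vehicle, eight-concentration exposures (max 100 uM) lasted 48 h. Transcript levels were measured by TaqMan qRT-PCR and normalized to ACTB, GAPDH and POLR2A.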

[8] = read-out: CFLAR gene, CFLAR (gene 8837); test: LTEA_HepaRG_CFLAR: Life Technologies and Expression Analysis (LTEA) Assay for CFLAR gene using HepaRG (AID 2283455); details: mRNA level, 48 h; actives raise or lower the signal
Outline: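 Transcript level by qRT-PCR (normalized to ACTB, GAPDH and POLR2A) after 48 h chemical exposure of HepaRG cells, top concentration 100 uM with half-log steps, 0.5% DMSO vehicle, duplicates; fitted bidirectionally against DMSO baseline.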

[9] = read-out: Forkhead box O1 (FOXO1), FOXO1 (gene 2308); test: LTEA_HepaRG_FOXO1: Life Technologies and Expression Analysis (LTEA) Assay for Forkhead box O1 (FOXO1) using HepaRG (AID 2283456); details: mRNA level, 48 h; actives raise or lower the signal
Outline: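 FOXO1 transcript quantified by qRT-PCR after 48 h chemical exposure (top 100 uM, half-log steps, 0.5% DMSO) of HepaRG cells, housekeeping-normalized (ACTB/GAPDH/POLR2A). Changes fitted in both directions relative to vehicle.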

[10] = CEETOX_H295R_TESTO: CeeTox H295R High-throughput Steroidogenesis Assay for Testosterone (TESTO) (AID 2283457); details: actives raise or lower the signal
Outline: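 Steroidogenesis in H295R cells following OECD 456 with minor changes; 48 h exposure. Medium testosterone by HPLC-MS/MS, DMSO as baseline, with MTT viability run in parallel.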

Measured: AC50

Sequence of Fatty acid synthase (Homo sapiens) (P49327 whole entry, looked up): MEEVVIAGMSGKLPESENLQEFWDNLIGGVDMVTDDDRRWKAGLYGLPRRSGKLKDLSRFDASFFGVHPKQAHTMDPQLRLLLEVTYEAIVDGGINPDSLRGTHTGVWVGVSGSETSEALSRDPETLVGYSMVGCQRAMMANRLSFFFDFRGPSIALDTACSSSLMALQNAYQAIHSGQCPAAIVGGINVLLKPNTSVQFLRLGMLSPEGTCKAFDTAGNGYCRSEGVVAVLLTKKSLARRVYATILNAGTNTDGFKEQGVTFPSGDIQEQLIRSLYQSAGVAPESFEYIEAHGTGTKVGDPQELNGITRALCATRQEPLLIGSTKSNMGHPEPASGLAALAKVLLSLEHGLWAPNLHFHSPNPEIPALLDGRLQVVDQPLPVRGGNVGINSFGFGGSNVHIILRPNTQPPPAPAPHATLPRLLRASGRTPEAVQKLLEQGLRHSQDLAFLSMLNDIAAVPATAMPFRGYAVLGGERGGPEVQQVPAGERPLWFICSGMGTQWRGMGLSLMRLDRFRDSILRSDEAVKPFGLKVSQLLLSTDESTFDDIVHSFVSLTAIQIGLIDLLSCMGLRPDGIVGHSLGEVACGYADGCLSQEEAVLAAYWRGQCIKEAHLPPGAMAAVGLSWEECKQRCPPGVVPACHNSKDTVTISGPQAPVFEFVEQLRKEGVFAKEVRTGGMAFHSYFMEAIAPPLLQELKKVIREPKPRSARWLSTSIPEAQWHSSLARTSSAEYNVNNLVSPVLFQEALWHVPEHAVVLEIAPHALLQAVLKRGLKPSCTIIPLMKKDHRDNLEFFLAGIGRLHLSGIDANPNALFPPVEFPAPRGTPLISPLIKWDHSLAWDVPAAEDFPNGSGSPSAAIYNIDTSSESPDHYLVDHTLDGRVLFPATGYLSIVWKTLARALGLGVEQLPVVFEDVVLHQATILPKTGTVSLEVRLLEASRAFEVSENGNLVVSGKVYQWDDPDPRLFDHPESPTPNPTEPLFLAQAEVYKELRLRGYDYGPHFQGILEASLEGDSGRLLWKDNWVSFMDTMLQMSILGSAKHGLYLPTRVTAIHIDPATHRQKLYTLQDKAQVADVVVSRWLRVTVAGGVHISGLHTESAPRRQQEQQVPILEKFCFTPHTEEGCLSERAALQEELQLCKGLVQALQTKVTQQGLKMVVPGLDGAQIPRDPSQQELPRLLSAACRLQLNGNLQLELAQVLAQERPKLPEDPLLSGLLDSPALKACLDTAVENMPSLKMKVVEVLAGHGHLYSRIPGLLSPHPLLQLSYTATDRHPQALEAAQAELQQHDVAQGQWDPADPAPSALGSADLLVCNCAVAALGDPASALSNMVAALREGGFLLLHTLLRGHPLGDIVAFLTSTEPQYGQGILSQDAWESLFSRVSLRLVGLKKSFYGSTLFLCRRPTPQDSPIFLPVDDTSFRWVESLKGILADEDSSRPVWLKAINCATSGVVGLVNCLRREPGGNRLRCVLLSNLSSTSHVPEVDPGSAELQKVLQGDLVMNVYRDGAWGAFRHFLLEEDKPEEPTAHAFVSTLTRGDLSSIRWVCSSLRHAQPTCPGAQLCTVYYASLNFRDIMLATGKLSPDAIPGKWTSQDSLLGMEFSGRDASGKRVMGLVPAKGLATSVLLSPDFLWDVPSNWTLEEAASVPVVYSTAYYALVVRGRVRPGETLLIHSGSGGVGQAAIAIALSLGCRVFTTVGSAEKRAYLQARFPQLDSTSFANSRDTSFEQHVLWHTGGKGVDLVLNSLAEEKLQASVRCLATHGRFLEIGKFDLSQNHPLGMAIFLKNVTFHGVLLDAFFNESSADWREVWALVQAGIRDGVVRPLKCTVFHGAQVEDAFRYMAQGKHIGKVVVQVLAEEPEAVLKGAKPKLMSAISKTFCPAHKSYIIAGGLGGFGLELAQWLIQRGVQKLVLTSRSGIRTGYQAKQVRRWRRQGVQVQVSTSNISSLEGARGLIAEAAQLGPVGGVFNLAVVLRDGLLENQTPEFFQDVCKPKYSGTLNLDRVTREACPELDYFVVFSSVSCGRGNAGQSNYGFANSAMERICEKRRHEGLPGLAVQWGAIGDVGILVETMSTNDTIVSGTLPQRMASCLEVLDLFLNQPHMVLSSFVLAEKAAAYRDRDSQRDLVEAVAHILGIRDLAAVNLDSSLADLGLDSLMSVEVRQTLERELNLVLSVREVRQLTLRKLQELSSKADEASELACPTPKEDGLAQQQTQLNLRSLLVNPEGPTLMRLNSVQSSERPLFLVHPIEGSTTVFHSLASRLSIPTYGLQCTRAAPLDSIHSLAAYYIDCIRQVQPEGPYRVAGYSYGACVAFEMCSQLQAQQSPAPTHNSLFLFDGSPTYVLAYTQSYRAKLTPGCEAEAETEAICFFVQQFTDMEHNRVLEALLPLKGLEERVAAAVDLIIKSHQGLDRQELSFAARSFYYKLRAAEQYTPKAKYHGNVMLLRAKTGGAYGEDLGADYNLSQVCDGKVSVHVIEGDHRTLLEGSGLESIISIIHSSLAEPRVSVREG

OCC(O)CO
not listed: [10]
inactive: all other assays above

C#CC(O)C(CC)CCCC (stereo unspecified)
active: [7] 73.1 µM
not listed: [10]
inactive: all other assays above

CO[C@@H]1COCC[C@@H]1N[C@@H]1CC[C@@](C(=O)N2CCc3ncc(C(F)(F)F)cc3C2)(C(C)C)C1
not listed: [10]
inactive: all other assays above

COc1ccc(C(=O)Nc2nc3ccccc3c(NCc3ccccc3)c2C#N)cc1
inactive: [2] | [8] | [9]
active: [1] 10.3 µM | [3] 26.3 µM | [4] 16.8 µM | [5] 18.7 µM | [6] 16.2 µM | [7] 1.39 µM

O=Cc1ccccc1C=O
active: [7] 18.5 µM
not listed: [10]
inactive: all other assays above

Oc1ccc(O)cc1
active: [7] 50 µM
not listed: [10]
inactive: all other assays above

CCc1cc(C2=C(C(=O)O)N(c3ccccc3C(F)(F)F)S(=O)(=O)c3ccccc32)cc2c1OCO2
active: [5] 50 µM | [6] 78.8 µM | [7] 50 µM
not listed: [10]
inactive: all other assays above

CN(C)C(=O)NC1(c2ccccc2)CCN(CC[C@@]2(c3ccc(F)c(F)c3)CN(C(=O)c3ccccc3)CCO2)CC1
active: [1] 29.5 µM | [6] 57 µM | [7] 47 µM
not listed: [10]
inactive: all other assays above

CN(C)C(=O)NC1(c2ccccc2)CCN(CCC[C@]2(c3ccc(Cl)c(Cl)c3)CCCN(C(=O)c3ccccc3)C2)CC1
active: [1] 16.5 µM | [3] 18.4 µM | [4] 22.7 µM | [5] 18.8 µM | [6] 18.8 µM | [9] 18.7 µM
inactive: [2] | [7] | [8]

CC(=O)S[C@H](C(=O)N[C@H]1Cc2ccccc2[C@H]2CCC[C@@H](C(=O)O)N2C1=O)C(C)C
not listed: [10]
inactive: all other assays above

CCCCCCCCCCCCCCCCO
active: [5] 9.92 µM | [7] 8.36 µM
not listed: [10]
inactive: all other assays above

Nc1nc(=S)c2[nH]cnc2[nH]1
inactive: [2] | [8] | [9]
active: [1] 9.16 µM | [3] 6.05 µM | [5] 7.04 µM | [6] 6.74 µM | [7] 76.1 µM

CCCCCCCCCC[N+](C)(C)[O-]
active: [7] 50 µM
inactive: all other assays above

CC1(C)C(=O)NC(=O)N1CO
active: [7] 50 µM
not listed: [10]
inactive: all other assays above

CCCCc1nc2cccnc2n1Cc1ccc(-c2ccccc2-c2nnn[nH]2)cc1
active: [1] 50 µM | [7] 50 µM
not listed: [5] | [10]
inactive: all other assays above

CCCCOC(=O)CCCCC(=O)OCCCC
active: [7] 50 µM
not listed: [4] | [10]
inactive: all other assays above

CCN(CC)CCOc1ccc(C(=C(Cl)c2ccccc2)c2ccccc2)cc1
active: [5] 42 µM | [6] 22 µM
inactive: all other assays above

CC1=C(C)S(=O)(=O)CCS1(=O)=O
active: [1] 81.6 µM | [3] 85.4 µM | [6] 90.9 µM | [7] 50 µM
inactive: all other assays above

CC(=O)O
active: [7] 72.2 µM
not listed: [4] | [10]
inactive: all other assays above

Cc1occc(=O)c1O
not listed: [7] | [10]
inactive: all other assays above

CN(C)CCCN1c2ccccc2Sc2ccc(Cl)cc21
active: [1] 12.5 µM | [3] 50 µM | [4] 50 µM | [5] 50 µM | [7] 27.1 µM | [8] 71.3 µM | [9] 79.2 µM
inactive: [2]

Source: PubChem BioAssay (EPA / NIEHS)
